Where “and” joins values, the source holds several entries; their conditions need not be identical. Equal entries are not always repeated. Screen size: about 5,500 compounds; about 2,000 (36%) were called active. About 18% were inconclusive and are not listed. Cut-off read from the data, not from the text of the source: active = normalized growth mostly below about 0.91 (no sharp cut-off); inconclusive = no clear call, values can overlap the other calls; inactive = mostly above about 0.92. The list shows a part of the results.
Experiment: chemical genetic growth profiling, strain panel (AID 1159580);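 note: tested at 20 µM; growth read once vehicle control cultures reached saturation at 30 °C; 1 = growth at the plate median or of vehicle wells; lower values mean less growth of the strain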
Conditions: growth OD

Measured: normalized growth

C[C@@H]1OC(O[C@H]2[C@H](O)[C@@H](O)[C@H](OC[C@H]3O[C@@H](OC(=O)[C@]45CCC(C)(C)CC4C4=CCC6[C@@]7(C)CC[C@H](OC8OC[C@H](O)[C@H](O)[C@H]8OC8O[C@@H](C)[C@H](O)[C@@H](O)[C@H]8O)[C@@](C)(CO)C7CC[C@@]6(C)[C@]4(C)CC5)[C@H](O)[C@@H](O)[C@@H]3O)O[C@@H]2CO)[C@H](O)[C@H](O)[C@H]1O (some centres undefined)
inactive: S. cerevisiae deletion strains, locus YBR021W, strain FUR4, hits give low values 0.991 | S. cerevisiae deletion strains, locus YBR229C, strain ROT2, hits give low values 0.987 | S. cerevisiae deletion strains, locus YCL029C, strain bik1, hits give low values 0.985 | S. cerevisiae deletion strains, locus YDL035C, strain GPR1, hits give low values 1 | S. cerevisiae deletion strains, locus YDL074C, strain BRE1, hits give low values 0.99 | S. cerevisiae deletion strains, locus YDL101C, strain DUN1, hits give low values 0.992 | S. cerevisiae deletion strains, locus YDL134C, strain PPH21, hits give low values 1.02 | S. cerevisiae deletion strains, locus YDL185W, strain tfp1, hits give low values 0.97 | S. cerevisiae deletion strains, locus YDL192W, strain arf1, hits give low values 0.985 | S. cerevisiae deletion strains, locus YDR101C, strain arx1, hits give low values 0.995 | S. cerevisiae deletion strains, locus YDR150W, strain NUM1, hits give low values 0.998 | S. cerevisiae deletion strains, locus YDR162C, strain NBP2, hits give low values 1.02 | S. cerevisiae deletion strains, locus YDR318W, strain mcm21, hits give low values 0.993 | S. cerevisiae deletion strains, locus YDR388W, hits give low values 0.986 | S. cerevisiae deletion strains, locus YDR502C, strain sam2, hits give low values 0.99 | S. cerevisiae deletion strains, locus YEL061C, strain CIN8, hits give low values 0.993 | S. cerevisiae deletion strains, locus YER110C, hits give low values 0.986 | S. cerevisiae deletion strains, locus YER155C, strain BEM2, hits give low values 0.989 | S. cerevisiae deletion strains, locus YER167W, strain BCK2, hits give low values 1 | S. cerevisiae deletion strains, locus YGL078C, strain dbp3, hits give low values 0.985 | S. cerevisiae deletion strains, locus YGL086W, strain mad1, hits give low values 1.01 | S. cerevisiae deletion strains, locus YGL248W, strain PDE1, hits give low values 0.991 | S. cerevisiae deletion strains, locus YGR135W, strain pre9, hits give low values 0.993 | S. cerevisiae deletion strains, locus YGR229C, strain SMI1, hits give low values 1.01 | S. cerevisiae deletion strains, locus YGR252W, strain gcn5, hits give low values 0.987 | S. cerevisiae deletion strains, locus YHR030C, strain SLT2, hits give low values 0.997 and 1.02 | S. cerevisiae deletion strains, locus YHR079C, strain IRE1 (second series), hits give low values 0.993 | S. cerevisiae deletion strains, locus YHR079C, strain IRE1, hits give low values 1.01 | S. cerevisiae deletion strains, locus YHR094C, strain hxt1, hits give low values 0.996 | S. cerevisiae deletion strains, locus YHR129C, strain ARP1, hits give low values 0.99 | S. cerevisiae deletion strains, locus YHR200W, strain rpn10, hits give low values 0.997 | S. cerevisiae deletion strains, locus YIL066C, strain RNR3, hits give low values 1 | S. cerevisiae deletion strains, locus YIL073C, strain SPO22, hits give low values 0.993 | S. cerevisiae deletion strains, locus YIL125W, strain kgd1, hits give low values 0.983 | S. cerevisiae deletion strains, locus YIR030C, strain dcg1, hits give low values 1 | S. cerevisiae deletion strains, locus YJL095W, strain BCK1, hits give low values 1.01 and 0.985 | S. cerevisiae deletion strains, locus YJL134W, strain LCB3, hits give low values 0.991 | S. cerevisiae deletion strains, locus YJL168C, strain set2, hits give low values 0.991 | S. cerevisiae deletion strains, locus YJL187C, strain SWE1 (second series), hits give low values 0.997 | S. cerevisiae deletion strains, locus YJR043C, strain POL32, hits give low values 1.02 | S. cerevisiae deletion strains, locus YJR066W, strain TOR1, hits give low values 0.967 | S. cerevisiae deletion strains, locus YJR075W, strain HOC1, hits give low values 1.02 | S. cerevisiae deletion strains, locus YKL009W, strain mrt4, hits give low values 0.968 | S. cerevisiae deletion strains, locus YKL068W, hits give low values 0.98 | S. cerevisiae deletion strains, locus YKL085W, strain MDH1 (second series), hits give low values 1 | S. cerevisiae deletion strains, locus YKL085W, strain MDH1, hits give low values 1 | S. cerevisiae deletion strains, locus YKL190W, strain CNB1, hits give low values 0.995 | S. cerevisiae deletion strains, locus YKR001C, strain vps1, hits give low values 0.984 | S. cerevisiae deletion strains, locus YLR039C, strain RIC1, hits give low values 1.04 | S. cerevisiae deletion strains, locus YLR058C, strain SHM2, hits give low values 0.988 | S. cerevisiae deletion strains, locus YLR102C, strain apc9, hits give low values 0.993 | S. cerevisiae deletion strains, locus YLR113W, strain HOG1, hits give low values 0.992 | S. cerevisiae deletion strains, locus YLR262C, strain YPT6, hits give low values 1.03 | S. cerevisiae deletion strains, locus YLR268W, strain sec22, hits give low values 0.992 | S. cerevisiae deletion strains, locus YLR330W, strain CHS5, hits give low values 0.989 | S. cerevisiae deletion strains, locus YLR342W, strain FKS1 (second series), hits give low values 1.01 | S. cerevisiae deletion strains, locus YLR371W, strain rom2, hits give low values 0.986 | S. cerevisiae deletion strains, locus YLR418C, strain cdc73, hits give low values 0.992 | S. cerevisiae deletion strains, locus YML016C, strain PPZ1, hits give low values 0.987 | S. cerevisiae deletion strains, locus YML032C, strain rad52, hits give low values 0.986 | S. cerevisiae deletion strains, locus YML124C, strain tub3, hits give low values 0.991 | S. cerevisiae deletion strains, locus YMR078C, strain ctf18, hits give low values 0.985 | S. cerevisiae deletion strains, locus YMR223W, strain ubp8, hits give low values 0.98 | S. cerevisiae deletion strains, locus YMR263W, strain SAP30, hits give low values 1.01 | S. cerevisiae deletion strains, locus YMR307W, strain GAS1, hits give low values 1.06 | S. cerevisiae deletion strains, locus YNL067W, strain RPL9B, hits give low values 1.01 | S. cerevisiae deletion strains, locus YNL128W, strain TEP1, hits give low values 0.994 | S. cerevisiae deletion strains, locus YNL153C, strain GIM3, hits give low values 1.02 | S. cerevisiae deletion strains, locus YNL183C, strain NPR1, hits give low values 0.983 | S. cerevisiae deletion strains, locus YNL233W, strain BNI4, hits give low values 1 | S. cerevisiae deletion strains, locus YNL250W, strain rad50, hits give low values 0.971 | S. cerevisiae deletion strains, locus YNL271C, strain bni1, hits give low values 0.987 | S. cerevisiae deletion strains, locus YNL298W, strain CLA4, hits give low values 0.993 | S. cerevisiae deletion strains, locus YNL307C, strain MCK1, hits give low values 0.989 | S. cerevisiae deletion strains, locus YNR052C, strain pop2, hits give low values 0.978 | S. cerevisiae deletion strains, locus YOL006C, strain TOP1, hits give low values 0.946 | S. cerevisiae deletion strains, locus YOL012C, strain htz1 0.966 | S. cerevisiae deletion strains, locus YOL147C, strain pex11, hits give low values 0.997 | S. cerevisiae deletion strains, locus YOR061W, strain CKA2, hits give low values 0.984 | S. cerevisiae deletion strains, locus YOR069W, strain VPS5, hits give low values 0.991 | S. cerevisiae deletion strains, locus YOR136W, strain idh2, hits give low values 0.979 | S. cerevisiae deletion strains, locus YOR144C, strain elg1, hits give low values 0.997 | S. cerevisiae deletion strains, locus YOR184W, strain ser1, hits give low values 1.01 | S. cerevisiae deletion strains, locus YOR231W, strain MKK1, hits give low values 0.983 | S. cerevisiae deletion strains, locus YOR316C, strain cot1, hits give low values 0.983 | S. cerevisiae deletion strains, locus YPL055C, strain LGE1, hits give low values 1.02 | S. cerevisiae deletion strains, locus YPL241C, strain CIN2, hits give low values 0.997 | S. cerevisiae deletion strains, locus YPL256C, strain CLN2, hits give low values 1.04 | S. cerevisiae deletion strains, locus YPR119W, strain clb2, hits give low values 0.991 | S. cerevisiae deletion strains, locus YPR141C, strain kar3, hits give low values 0.982 | S. cerevisiae deletion strains, locus YPR163C, strain tif3, hits give low values 0.994 | S. cerevisiae deletion strains, locus YPR167C, strain met16, hits give low values 0.985 | S. cerevisiae deletion strains, strain wtn01, hits give low values 1 | S. cerevisiae strains, strain wild type, hits give low values 0.994
